# Source: PubChem BioAssay (NCI)
# About 79,000 compounds went through this panel and 15% of them were active in at least one assay; those are over-represented in the sample as a whole. Values without a mark were called inactive. The source made the active and inactive calls. No stated cut-off is given here; in the data, active means growth inhibition above about 70%; inactive means the rest.
# Assays:
# [1] = NCI Yeast Anticancer Drug Screen. Data for the rad52 strain (AID 147);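 further: 0% = growth of vehicle-treated control cultures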; conditions: S. cerevisiae rad52 mutant growth inhibition, hits give high values
# How it was run: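 Vehicle-treated cultures served as the reference for growth inhibition of compound-exposed yeast bearing a DNA repair mutation.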
# [2] = NCI Yeast Anticancer Drug Screen. Data for the wt1 strain (AID 149);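 further: 0% = growth of vehicle-treated wt1 cultures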; conditions: S. cerevisiae wt1 strain (SPY 50644) growth inhibition, hits give high values
# How it was run: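 Using yeast strain wt1, compound-induced growth inhibition was determined against vehicle-treated cultures.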
# [3] = NCI Yeast Anticancer Drug Screen. Data for the rad50EPP+ strain (AID 151);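 further: 0% = growth of vehicle-treated control cultures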; conditions: S. cerevisiae rad50 mutant strain, hits give high values
# How it was run: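 In this screen, rad50EPP+ yeast were exposed to compounds. Growth inhibition was scored against vehicle-treated controls.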
# [4] = NCI Yeast Anticancer Drug Screen. Data for the mgt1 strain (AID 153); conditions: S. cerevisiae mgt1 mutant growth inhibition, hits give high values
# How it was run: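 mgt1 strain exposed; growth vs vehicle control recorded as inhibition.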
# [5] = NCI Yeast Anticancer Drug Screen. Data for the rad50 strain (AID 155);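 further: 0% = growth of vehicle-only cultures of the same strain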; conditions: S. cerevisiae rad50 strain growth inhibition, hits give high values
# How it was run: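 Relative growth inhibition (compound vs vehicle) was measured in yeast with a defined repair-gene alteration.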
# [6] = NCI Yeast Anticancer Drug Screen. Data for the mec2-1 strain (AID 157); conditions: S. cerevisiae mec2-1 strain, hits give high values
# How it was run: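 Vehicle-treated cultures served as reference for growth inhibition of compound-exposed mec2-1 yeast.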
# [7] = NCI Yeast Anticancer Drug Screen. Data for the rad14 strain (AID 159);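 further: 0% = growth of vehicle-treated control cultures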; conditions: S. cerevisiae rad14 strain growth inhibition, hits give high values
# How it was run: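 Screen for anticancer potential: a yeast strain altered in DNA damage repair is grown with compound, and reduced growth is quantified against vehicle controls.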
# [8] = NCI Yeast Anticancer Drug Screen. Data for the sgs1 mgt1 strain (AID 161);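 further: 0% = growth of cultures given vehicle only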; conditions: S. cerevisiae sgs1 mgt1 strain, hits give high values
# How it was run: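 Genetically altered yeast, compound exposure, growth inhibition relative to vehicle.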
# [9] = NCI Yeast Anticancer Drug Screen. Data for the CLN2oe strain (AID 163);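 further: 0% = growth of vehicle-only control cultures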; conditions: S. cerevisiae CLN2oe strain, hits give high values
# How it was run: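 Inhibition relative to vehicle-treated yeast is reported. Cells: strain with genetic alteration in cell-cycle control, grown with compound.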
# [10] = NCI Yeast Anticancer Drug Screen. Data for the cln2 rad14 strain (AID 165);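 further: 0% = growth equal to vehicle treated cultures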; conditions: S. cerevisiae cln2 rad14 strain, hits give high values
# How it was run: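 Each compound was tested on cln2 rad14 yeast. Inhibition of growth was calculated against vehicle-exposed controls.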
# [11] = NCI Yeast Anticancer Drug Screen. Data for the bub3 strain (AID 167); conditions: S. cerevisiae bub3 mutant strain, hits give high values
# How it was run: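 Screening used yeast with an engineered genetic alteration affecting cell cycle control. Compound-exposed cultures were compared with vehicle cultures, and reduced growth was taken as inhibition.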
# [12] = NCI Yeast Anticancer Drug Screen. Data for the wt2 strain (AID 169);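 further: 0% = growth of vehicle-treated yeast cultures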; conditions: S. cerevisiae wt2 strain growth inhibition, hits give high values
# How it was run: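 Inhibition of yeast growth was determined after compound treatment, normalised to controls receiving only vehicle.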
# [13] = NCI Yeast Anticancer Drug Screen. Data for the mlh1 strain (AID 171);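 further: 0% = growth of vehicle-treated control cultures of the same strain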; conditions: S. cerevisiae mlh1 strain growth inhibition, hits give high values
# How it was run: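 Vehicle-normalised growth inhibition of a repair- or checkpoint-altered yeast strain following compound treatment.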
# [14] = NCI Yeast Anticancer Drug Screen. Data for the sgs1 strain (AID 173);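 further: 0% = growth of vehicle-only control cultures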; conditions: S. cerevisiae sgs1 mutant, hits give high values
# How it was run: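 Screen format: yeast with repair or checkpoint alterations, compound exposure, growth read relative to vehicle.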
# [15] = NCI Yeast Anticancer Drug Screen. Data for the mlh1 rad18 strain (AID 175); conditions: S. cerevisiae mlh1 rad18 strain growth inhibition, hits give high values
# How it was run: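 Vehicle-treated cultures served as the reference for growth inhibition in a yeast strain carrying DNA damage repair alterations exposed to each compound.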
# [16] = NCI Yeast Anticancer Drug Screen. Data for the rad18 strain (AID 177); conditions: S. cerevisiae rad18 mutant growth inhibition, hits give high values
# How it was run: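 Test articles were incubated with altered yeast defective in DNA damage repair. Results are given as inhibition of growth versus vehicle.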
# [17] = at 5.0 µM (retest, dose inferred, filed as 0.5)
# [18] = at 50.0 µM (retest, dose inferred, filed as 5.0)
compound,measurement,setting,value
COc1ccccc1/C=C\C(=O)C1COCN1 (stereo unspecified),growth inhibition,[1]; at 1.2 µM,4%
same,growth inhibition,[1]; at 3.7 µM,14%
same,growth inhibition,[1]; at 11.0 µM,25%
same,growth inhibition,[1]; at 33.0 µM,71% (active)
same,growth inhibition,[1]; at 100.0 µM,99% (active)
same,growth inhibition,[2]; at 1.2 µM,-4%
same,growth inhibition,[2]; at 3.7 µM,-4%
same,growth inhibition,[2]; at 11.0 µM,-7%
same,growth inhibition,[2]; at 33.0 µM,19%
same,growth inhibition,[2]; at 100.0 µM,99% (active)
same,growth inhibition,[3]; at 1.2 µM,11%
same,growth inhibition,[3]; at 3.7 µM,20%
same,growth inhibition,[3]; at 11.0 µM,42%
same,growth inhibition,[3]; at 33.0 µM,73% (active)
same,growth inhibition,[3]; at 100.0 µM,92% (active)
same,growth inhibition,[4]; at 1.2 µM,-1%
same,growth inhibition,[4]; at 3.7 µM,-2%
same,growth inhibition,[4]; at 11.0 µM,-2%
same,growth inhibition,[4]; at 33.0 µM,53%
same,growth inhibition,[4]; at 100.0 µM,99% (active)
same,growth inhibition,[5]; at 1.2 µM,9%
same,growth inhibition,[5]; at 3.7 µM,6%
same,growth inhibition,[5]; [17],-141%
same,growth inhibition,[5]; at 11.0 µM,12%
same,growth inhibition,[5]; at 33.0 µM,95% (active)
same,growth inhibition,[5]; [18],82% (active)
same,growth inhibition,[5]; at 50.0 µM,97.2% (active)
same,growth inhibition,[5]; at 100.0 µM,98% (active)
same,growth inhibition,[6]; at 1.2 µM,4%
same,growth inhibition,[6]; at 3.7 µM,5%
same,growth inhibition,[6]; [17],-49%
same,growth inhibition,[6]; at 11.0 µM,12%
same,growth inhibition,[6]; at 33.0 µM,38%
same,growth inhibition,[6]; [18],28%
same,growth inhibition,[6]; at 50.0 µM,98.7% (active)
same,growth inhibition,[6]; at 100.0 µM,99% (active)
same,growth inhibition,[7]; at 1.2 µM,0%
same,growth inhibition,[7]; at 3.7 µM,-1%
same,growth inhibition,[7]; at 11.0 µM,9%
same,growth inhibition,[7]; at 33.0 µM,38%
same,growth inhibition,[7]; at 100.0 µM,99% (active)
same,growth inhibition,[8]; [17],-63%
same,growth inhibition,[8]; [18],75% (active)
same,growth inhibition,[8]; at 50.0 µM,84.7% (active)
same,growth inhibition,[9]; at 1.2 µM,2%
same,growth inhibition,[9]; at 3.7 µM,1%
same,growth inhibition,[9]; at 11.0 µM,1%
same,growth inhibition,[9]; at 33.0 µM,13%
same,growth inhibition,[9]; at 100.0 µM,98% (active)
same,growth inhibition,[10]; [17],-57%
same,growth inhibition,[10]; [18],-60%
same,growth inhibition,[10]; at 50.0 µM,7.45%
same,growth inhibition,[11]; at 1.2 µM,0%
same,growth inhibition,[11]; at 3.7 µM,9%
same,growth inhibition,[11]; [17],-53%
same,growth inhibition,[11]; at 11.0 µM,18%
same,growth inhibition,[11]; at 33.0 µM,69%
same,growth inhibition,[11]; [18],69%
same,growth inhibition,[11]; at 50.0 µM,97.3% (active)
same,growth inhibition,[11]; at 100.0 µM,99% (active)
same,growth inhibition,[12]; at 1.2 µM,2%
same,growth inhibition,[12]; at 3.7 µM,1%
same,growth inhibition,[12]; at 11.0 µM,0%
same,growth inhibition,[12]; at 33.0 µM,37%
same,growth inhibition,[12]; at 100.0 µM,99% (active)
same,growth inhibition,[13]; at 1.2 µM,9%
same,growth inhibition,[13]; at 3.7 µM,2%
same,growth inhibition,[13]; at 11.0 µM,12%
same,growth inhibition,[13]; at 33.0 µM,83% (active)
same,growth inhibition,[13]; at 100.0 µM,99% (active)
same,growth inhibition,[14]; at 1.2 µM,1%
same,growth inhibition,[14]; at 3.7 µM,2%
same,growth inhibition,[14]; at 11.0 µM,18%
same,growth inhibition,[14]; at 33.0 µM,92% (active)
same,growth inhibition,[14]; at 100.0 µM,99% (active)
same,growth inhibition,[15]; [17],-122%
same,growth inhibition,[15]; [18],82% (active)
same,growth inhibition,[15]; at 50.0 µM,99.1% (active)
same,growth inhibition,[16]; at 1.2 µM,0%
same,growth inhibition,[16]; at 3.7 µM,5%
same,growth inhibition,[16]; at 11.0 µM,15%
same,growth inhibition,[16]; at 33.0 µM,67%
same,growth inhibition,[16]; at 100.0 µM,98% (active)
COc1ccc(C(OCC2OC(n3cnc4c(=O)n(Cc5ccccc5[N+](=O)[O-])nnc43)C(O)C2O)(c2ccccc2)c2ccc(OC)cc2)cc1 (stereo unspecified),growth inhibition,[1]; at 1.2 µM,12%
same,growth inhibition,[1]; at 3.7 µM,16%
same,growth inhibition,[1]; at 11.0 µM,18%
same,growth inhibition,[1]; at 33.0 µM,19%
same,growth inhibition,[1]; at 100.0 µM,15%
same,growth inhibition,[2]; at 1.2 µM,-18%
same,growth inhibition,[2]; at 3.7 µM,-11%
same,growth inhibition,[2]; at 11.0 µM,-2%
same,growth inhibition,[2]; at 33.0 µM,-4%
same,growth inhibition,[2]; at 100.0 µM,-2%
same,growth inhibition,[3]; at 1.2 µM,8%
same,growth inhibition,[3]; at 3.7 µM,8%
same,growth inhibition,[3]; at 11.0 µM,-5%
same,growth inhibition,[3]; at 33.0 µM,-7%
same,growth inhibition,[3]; at 100.0 µM,-15%
same,growth inhibition,[4]; at 1.2 µM,9%
same,growth inhibition,[4]; at 3.7 µM,5%
same,growth inhibition,[4]; at 11.0 µM,20%
same,growth inhibition,[4]; at 33.0 µM,25%
same,growth inhibition,[4]; at 100.0 µM,20%
same,growth inhibition,[5]; at 1.2 µM,22%
same,growth inhibition,[5]; at 3.7 µM,24%
same,growth inhibition,[5]; [17],17%
same,growth inhibition,[5]; at 11.0 µM,26%
same,growth inhibition,[5]; at 33.0 µM,18%
same,growth inhibition,[5]; [18],35%
same,growth inhibition,[5]; at 50.0 µM,89.2% (active)
same,growth inhibition,[5]; at 100.0 µM,17%
same,growth inhibition,[6]; at 1.2 µM,14%
same,growth inhibition,[6]; at 3.7 µM,13%
same,growth inhibition,[6]; [17],14%
same,growth inhibition,[6]; at 11.0 µM,15%
same,growth inhibition,[6]; at 33.0 µM,22%
same,growth inhibition,[6]; [18],33%
same,growth inhibition,[6]; at 50.0 µM,91.4% (active)
same,growth inhibition,[6]; at 100.0 µM,9%
same,growth inhibition,[7]; at 1.2 µM,-23%
same,growth inhibition,[7]; at 3.7 µM,-22%
same,growth inhibition,[7]; at 11.0 µM,-25%
same,growth inhibition,[7]; at 33.0 µM,-28%
same,growth inhibition,[7]; at 100.0 µM,-31%
same,growth inhibition,[8]; [17],0%
same,growth inhibition,[8]; [18],97% (active)
same,growth inhibition,[8]; at 50.0 µM,91.6% (active)
same,growth inhibition,[9]; at 1.2 µM,9%
same,growth inhibition,[9]; at 3.7 µM,-4%
same,growth inhibition,[9]; at 11.0 µM,-7%
same,growth inhibition,[9]; at 33.0 µM,11%
same,growth inhibition,[9]; at 100.0 µM,-3%
same,growth inhibition,[10]; [17],2%
same,growth inhibition,[10]; [18],88% (active)
same,growth inhibition,[10]; at 50.0 µM,88.7% (active)
same,growth inhibition,[11]; at 1.2 µM,32%
same,growth inhibition,[11]; at 3.7 µM,26%
same,growth inhibition,[11]; [17],7%
same,growth inhibition,[11]; at 11.0 µM,23%
same,growth inhibition,[11]; at 33.0 µM,26%
same,growth inhibition,[11]; [18],96% (active)
same,growth inhibition,[11]; at 50.0 µM,89.4% (active)
same,growth inhibition,[11]; at 100.0 µM,14%
same,growth inhibition,[12]; at 1.2 µM,1%
same,growth inhibition,[12]; at 3.7 µM,-4%
same,growth inhibition,[12]; at 11.0 µM,6%
same,growth inhibition,[12]; at 33.0 µM,13%
same,growth inhibition,[12]; at 100.0 µM,6%
same,growth inhibition,[13]; at 1.2 µM,-8%
same,growth inhibition,[13]; at 3.7 µM,-2%
same,growth inhibition,[13]; at 11.0 µM,-2%
same,growth inhibition,[13]; at 33.0 µM,3%
same,growth inhibition,[13]; at 100.0 µM,-4%
same,growth inhibition,[14]; at 1.2 µM,-10%
same,growth inhibition,[14]; at 3.7 µM,-20%
same,growth inhibition,[14]; at 11.0 µM,-10%
same,growth inhibition,[14]; at 33.0 µM,-5%
same,growth inhibition,[14]; at 100.0 µM,8%
same,growth inhibition,[15]; [17],21%
same,growth inhibition,[15]; [18],23%
same,growth inhibition,[15]; at 50.0 µM,89.5% (active)
same,growth inhibition,[16]; at 1.2 µM,28%
same,growth inhibition,[16]; at 3.7 µM,27%
same,growth inhibition,[16]; at 11.0 µM,33%
same,growth inhibition,[16]; at 33.0 µM,37%
same,growth inhibition,[16]; at 100.0 µM,32%
